Screening data from PubChem BioAssay.
TIM10 inh = inhibits growth of TIM10 yeast strain; AID 463195; inhibition, % at 10 µM; S. cerevisiae TIM10 strain growth, BacTiter-Glo luminescence, 24 h; 330,000 compounds, 1.4% hits;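 active = inhibition of 40% or more at the single tested concentration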;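 note: wild-type TIM10 isogenic control strain grown at permissive 25 °C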
tim23-1 inh = growth inhibitors of tim23-1 mutant yeast; S. cerevisiae tim23-1 growth, BacTiter-Glo luminescence, 24 h; inhibition, % at 20 µM; 330,000 compounds, 1.3% hits;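 active = growth inhibition of the mutant yeast at or above 50%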;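 note: temperature-sensitive mutant grown at 25 °C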
V-ATPase pHluor = yeast V-ATPase proton transport regulation by pHLuorin; AID 504577; S. cerevisiae, pHLuorin cytosolic pH fluorescence; response, % at 10 µM; 350,000 compounds, 0.37% hits; in the data active = response mostly above about 7.3%, no sharp cut-off; inactive = mostly below about 5.4%; note: actives read high
NALP1 inh = NALP1 inhibition; S. cerevisiae NALP1/ASC/caspase-1 growth, X-gal OD620, 72 h; inhibition, % at 10 µM; 280,000 compounds, 0.61% hits; AID 2071; in the data active = inhibition mostly above about 24%, no sharp cut-off; inactive = mostly below about 32%
NLRP3 yeast inh = NALP3 inhibition in yeast; Yeast reconstituted NLRP3/ASC/caspase-1, beta-gal luminescence, 24 h; 330,000 compounds, 0.39% hits; inhibition, % at 10 µM;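 active = inhibition of 50% or more; inactive = inhibition below 50%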
tim10-1 inh = growth inhibitors of tim10-1 mutant yeast; 330,000 compounds, 2.2% hits; S. cerevisiae tim10-1 ts strain growth, BacTiter-Glo, 24 h; inhibition, % at 20 µM;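 active = inhibition of at least 40%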;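 note: mutant grown at 25 °C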
NALP3 confirm = confirmation of NALP3 inhibitors in yeast; shares compounds with NLRP3 yeast inh; yeast expressing human NALP3, luminescence; inhibition, % at 10 µM; 1,300 compounds, 81% hits; in the data active = inhibition above about 48%
Casp1 ASC ctr = caspase-1-ASC yeast counter-screen hit; shares compounds with NLRP3 yeast inh; yeast expressing Caspase-1-ASC, luminescence counter screen; inhibition, % at 10 µM; 1,000 compounds, 66% hits
NALP3 retest = yeast NALP3 inhibition, confirmed on retest; shares compounds with NLRP3 yeast inh; yeast expressing human NALP3, luminescence read-out; inhibition, % at 10 µM; 1,000 compounds, 53% hits; AID 488794
Of the large screens only hits and unclear results are named; the others gave an inactive call (follow-up assays come after a bar, where shown). An excerpt weighted towards active compounds, which were near 4.2% of everything screened. Cut-off read from the data, not from the text of the source, unless noted: active = inhibition above about 50%; inactive = the rest.

COc1cnc(-c2ccccc2)nc1Oc1cccc(C)c1C	none
CC(C)(C)c1ccc(C(=O)NNc2ccc(F)cc2F)cc1	NLRP3 yeast inh 53 (no result: NALP1 inh) | NALP3 confirm inactive
O=C1c2ccsc2SCCN1Cc1ccccc1Cl	NLRP3 yeast inh 51 | NALP3 confirm 57 | Casp1 ASC ctr inactive | NALP3 retest inactive
Cc1ccc([N+](=O)[O-])cc1NC(=O)CNC1CCCCC1	none
O=C(Nc1cc(Cl)ccc1O)c1cc(-c2ccco2)on1	NLRP3 yeast inh 50 | NALP3 confirm 66 | Casp1 ASC ctr inactive | NALP3 retest inactive
Cc1ccc([N+](=O)[O-])cc1NC(=O)c1ccc(C(C)(C)C)cc1	NLRP3 yeast inh 57 | NALP3 confirm 51 | Casp1 ASC ctr inactive | NALP3 retest inactive
NCCc1nnc(SCc2ccc(F)cc2)o1	NLRP3 yeast inh 58.9 | NALP3 confirm 73.8 | Casp1 ASC ctr 57.5 | NALP3 retest 61.2
Clc1ccc(C(c2cccs2)N2CCNCC2)cc1 (stereo unspecified)	none (no result: TIM10 inh, tim23-1 inh, NALP1 inh, NLRP3 yeast inh, tim10-1 inh)
O=C(Nc1ccccc1)c1cc2ccccc2o1	NLRP3 yeast inh 52.4 | NALP3 confirm 50.8 | Casp1 ASC ctr 53.1 | NALP3 retest 53.0
CCN1CCN(c2ccc(Cl)cc2NC(=O)c2ccc(-n3nc(C)cc3C)cc2)CC1	NLRP3 yeast inh 51.3 (no result: NALP1 inh) | NALP3 confirm inactive | Casp1 ASC ctr inactive | NALP3 retest inactive
N#Cc1ccc(NC(=O)Nc2ccc(Cl)cc2)cc1	NALP1 inh 71, NLRP3 yeast inh 72 | NALP3 confirm 57 | Casp1 ASC ctr inactive | NALP3 retest 60
CC1Cc2nc(SCC(=O)OCc3ccccc3)n(C)c(=O)c2S1 (stereo unspecified)	NLRP3 yeast inh 59 (no result: NALP1 inh) | NALP3 confirm 70 | Casp1 ASC ctr inactive | NALP3 retest inactive
CCOC(=O)/C(C#N)=C/c1cc(C)n(-c2ccccc2)c1C	none
CN(CC(=O)Nc1ccc(C#N)cc1)Cc1ccc(Cl)cc1Cl	NLRP3 yeast inh 65 | NALP3 confirm 59 | Casp1 ASC ctr 59 | NALP3 retest inactive
Cn1cccc1-c1nc2ccccc2n1Cc1ccccc1	none | NALP3 confirm inactive
CC(=O)N1N=C(c2ccc(C)c([N+](=O)[O-])c2)OC1(C)C	NLRP3 yeast inh 53 | NALP3 confirm 49 | Casp1 ASC ctr 75 | NALP3 retest 57
COc1ccc(NC(=O)c2ccc(F)c(F)c2)c2ccccc12	NLRP3 yeast inh 50.1 | NALP3 confirm 61.2 | Casp1 ASC ctr inactive | NALP3 retest inactive
C=CCC[C@@H](Cc1ccc(F)cc1)C(=O)OCCNC(=O)[C@@H](CC=C)CC(=O)N(CCO)Cc1ccccc1	none (no result: NALP1 inh)
COc1ccc(Cn2c(=O)sc3ccccc3c2=O)cc1	NLRP3 yeast inh 51 | NALP3 confirm 60 | Casp1 ASC ctr 60 | NALP3 retest inactive
S=C(Nc1cc(Cl)cc(Cl)c1)NC1CCN(Cc2ccccc2)CC1	NLRP3 yeast inh 55.6 | NALP3 confirm 52.7
COc1cccc(-c2nn(-c3ccccc3)cc2C(=O)Nc2nccs2)c1	none
Cc1ccc(Sc2cc(C)nc(-c3ccccn3)n2)cc1	NLRP3 yeast inh 51 (no result: NALP1 inh) | NALP3 confirm inactive | Casp1 ASC ctr 65 | NALP3 retest inactive
Cc1ccccc1C(=O)Nc1nnc(SC(C)C)s1	NLRP3 yeast inh 51.4 | NALP3 confirm inactive | Casp1 ASC ctr 71.0 | NALP3 retest 63.0
Fc1ccc2c(c1)C1OCCCC1C(c1ccccc1)N2 (stereo unspecified)	NLRP3 yeast inh 61.9 | NALP3 confirm inactive
Clc1ccc(Cl)c(-c2nn3c(COc4ccccc4)nnc3s2)c1	none
CC(C)(C)OC(=O)NNC(=O)Nc1ccccc1C(F)(F)F	none
CCOC(=O)C(CC)n1cnc2c(oc3ccccc32)c1=O (stereo unspecified)	none
CC12CC3(C)CC(C)(C1)CC(NC(=O)N1CCCC1)(C2)C3	NLRP3 yeast inh 94 | NALP3 confirm 49 | Casp1 ASC ctr 98 | NALP3 retest 99
COc1cc(-c2nc3ccccn3c2/N=C/c2cc(OC)c(O)cc2Cl)ccc1O	none | NALP3 confirm inactive
CCOC(=O)CNC(c1ccccc1)c1cc(Br)ccc1NC(=O)OCC (stereo unspecified)	none
CC(C(=O)N1CCN(Cc2ccccc2)CC1)n1ncn2cccc2c1=O (stereo unspecified)	none
COc1nc(-c2ccccc2)ncc1S(=O)(=O)c1ccccc1	NLRP3 yeast inh 57 | NALP3 confirm inactive | Casp1 ASC ctr inactive | NALP3 retest inactive
